Test results published in PubChem BioAssay AID556 (SRMLSC, 2006).
Screen size: about 65,000 compounds; about 320 (0.49%) were called active. This is one part of a sample in which actives are shown more often than they occur.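 The calls were made as follows: active = the 320 compounds with the highest percent inhibition in the single-dose primary screen, excluding strongly autofluorescent ones (cut at about 32% in these data); inactive = the rest, inconclusive results apart.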

Tested on: diphosphomevalonate decarboxylase (Streptococcus pneumoniae D39)
Test: S. pneumoniae DPM-DC inhibitors, primary screen, biochemical, PK/LDH-coupled NADH fluorescence (AID 556);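 as to inhibition: kinetic rate of NADH fluorescence loss reporting ADP formed by the decarboxylase; 0% = full reaction rate with carrier and 100% = no-substrate background rate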
Conditions: purified DPM-DC, at 10 µM
[1] = stronger effect = higher value unless noted
[2] = measured here: pilot screen trials, stronger effect = higher value

Cc1ccc(OS(=O)Nc2cccc3nccnc23)cc1 (centres undefined)
inhibition [1]: inactive

CCCCSc1nnc(-c2ccc(NC(=O)CC)cc2)n1C
inhibition [1]: 6% (inactive)

CC1CCc2sc3nc(N4CCN(CCO)CC4)n4ncnc4c3c2C1 (centres undefined)
inhibition [1]: inactive

N#Cc1c2c(c(N3CCN(CCO)CC3)n3c1nc1ccccc13)CCCC2
inhibition [1]: inactive

CCC(=O)N(Cc1cc2cc(OC)ccc2[nH]c1=O)c1ccccc1C
inhibition [1]: 16% (inactive)

O=C(Cn1c(=O)n(Cc2ccco2)c(=O)c2ccccc21)NCC1CCCO1 (centres undefined)
inhibition [1]: inactive

O=C(CSc1nc2ccccc2o1)N1CCN(c2ccc(Cl)cc2)CC1
inhibition [1]: 0.5% [measured here: pilot screen trials, stronger effect = higher value] | outcome [1]: inactive

CC(CNC(=O)c1ccc(Br)o1)NC(=O)c1ccc(Br)o1 (centres undefined)
inhibition [1]: 2% (inactive)

CCc1nnc(NC(=O)c2cccs2)s1
inhibition [1]: 5% (inactive)

CCCn1c(SCC(=O)Nc2cccc(C(=O)OCC)c2)nnc1-c1ccoc1C
inhibition [1]: 2% (inactive)

CCC1=[N+]([O-])C(C)(/C(C)=N\O)N(O)C1(C)C (centres undefined)
inhibition [1]: inactive

c1coc(-c2nc3nc4ccccc4n3nc2-c2ccco2)c1
inhibition [1]: 4% (inactive)

CN(c1nc2ccccc2n2c(-c3ccco3)nnc12)S(=O)(=O)c1ccccc1
inhibition [1]: 48% (active)

CC(=O)Nc1ccc(S(=O)(=O)N2CCCC2C(=O)O)cc1 (centres undefined)
inhibition [1]: inactive

CCOc1cccc(-n2nnnc2-c2ccc(OC)cc2)c1
inhibition [1]: 4.5% [measured here: pilot screen trials, stronger effect = higher value] | outcome [1]: inactive

O=C(Cc1cccs1)N1CCCC(c2nc(-c3ccc(S(=O)(=O)N4CCCC4)cc3)no2)C1 (centres undefined)
inhibition [1]: inactive

CCOC(=O)c1ccc(N2C(=O)CC(N3CCC(C(=O)OCC)CC3)C2=O)cc1 (centres undefined)
inhibition [1]: inactive

O=C(NC12CC3CC(CC(C3)C1)C2)N1CCCC(CO)C1 (centres undefined)
inhibition [1]: inactive

CC(=O)Oc1cc2c(C(=O)NCCN3CCOCC3)c(C)oc2c2ccccc12
inhibition [1]: inactive

CN(C)c1ccc(NC(=O)c2ccncc2)c2ccccc12
inhibition [1]: 0% [measured here: pilot screen trials, stronger effect = higher value] | outcome [1]: inactive

Cn1c(=O)[nH]c(=O)c2c1nc(CN1CCN(c3ccccc3F)CC1)n2CCc1ccccc1
inhibition [1]: inactive

Cc1cc(C)n(C(=O)c2ccc(C)c(S(=O)(=O)N3CCOCC3)c2)n1
inhibition [1]: inactive

COc1ccc(C2C3=C(OC(C)=O)c4ccccc4C3=Nc3c2c(=O)n(C)c(=O)n3C)cc1 (centres undefined)
inhibition (stronger effect = higher value): 70% (active) | inhibition [2]: 3.5%

Cc1cccc(C2c3c(n(C)c(=O)n(C)c3=O)N=C3c4ccccc4C(=O)C32)c1 (centres undefined)
inhibition (stronger effect = higher value): 4% (inactive) | inhibition [2]: 1%

COc1ccc(-c2c3c(=O)n(C)c(=O)n(C)c3cn2NC(C)=O)cc1
inhibition [1]: 20% (inactive)

O=C(O)c1cc(S(=O)(=O)N2CCCCCC2)c(Cl)cc1Cl
inhibition [1]: inactive

COc1ccccc1N1CCN(C(=O)c2ccc(S(=O)(=O)N3CCCCC3)cc2)CC1
inhibition [1]: inactive

COC(=O)c1cccc(NC(=O)CN2CCC(NC(=O)c3cc(OC)c(OC)c(OC)c3)CC2)c1
inhibition [1]: inactive

O=C(Nc1cccc2cccnc12)c1cccc(N2C(=O)CCC2=O)c1
inhibition [1]: 3% (inactive)

C=C(C)CSc1nc(N)c2c3c(sc2n1)CCC3
inhibition [1]: 6% (inactive)

COc1cc(Cl)c(C)cc1NC(=O)CSc1nnc(-c2cccnc2)n1Cc1ccco1
inhibition [1]: inactive

O=C(Nc1ccccc1F)c1cc(S(=O)(=O)N2CCCCC2)cs1
inhibition [1]: inactive

COc1ccc(-c2c(C)nn3c(N4CCC(C(=O)N5CCCCC5)CC4)cc(C)nc23)cc1OC
inhibition [1]: inactive

CCCS(=O)(=O)Nc1c(C(=O)O)[nH]c2ccccc12
inhibition [1]: 8% [measured here: pilot screen trials, stronger effect = higher value] | outcome [1]: inactive

Cc1ccc(C)c(N2CCN(C(=O)CCCCn3c(=O)[nH]c4ccccc4c3=O)CC2)c1
inhibition [1]: inactive

COc1ccc(C(C)=O)cc1COC(=O)Cn1cnc2ccccc2c1=O
inhibition [1]: inactive

O=S(=O)(c1ccc(F)cc1)N1CCN(Cc2ccccc2C(F)(F)F)CC1
inhibition [1]: inactive

CCOc1c(N2CCCCC2)c(=O)c1=O
inhibition [1]: inactive

O=C(CSCc1cccs1)N1CCCC1
inhibition [1]: 0% [measured here: pilot screen trials, stronger effect = higher value] | outcome [1]: inactive

Cc1c2cn[nH]c(=O)c2c(C)n1Cc1ccc(F)cc1
inhibition [1]: inactive

CCS(=O)(=O)n1nc(-c2ccccc2)nc1SCc1ccccc1
inhibition [1]: inactive

CC1=C(C(=O)Nc2ccccc2)C(c2cccs2)C(C#N)=C(SCC#N)N1 (centres undefined)
inhibition (stronger effect = higher value): 1% (inactive) | inhibition [2]: 3%

CC1CCCN(Cc2nc3c(c(=O)n(C)c(=O)n3C)n2CC(=O)c2ccccc2)C1 (centres undefined)
inhibition [1]: inactive

Cc1cc(Nc2cccc(F)c2)n2ncnc2n1
inhibition [1]: inactive

Cc1cc(C)c(C#N)c(SCc2[nH]nc3c2C(c2ccccc2)C(C#N)=C(N)O3)n1 (centres undefined)
inhibition [1]: 0% [measured here: pilot screen trials, stronger effect = higher value] | outcome [1]: inactive

CC(C[N+](C)(C)C)OC(N)=O (centres undefined)
inhibition (stronger effect = higher value): 1% (inactive) | inhibition [2]: 0%

CCOC(=O)CSC1=C(C#N)C(c2ccco2)C(C(=O)OCc2ccccc2)=C(C)N1 (centres undefined)
inhibition [1]: 11% (inactive)

NC(=O)c1ccccc1NC(=O)c1ccccc1F
inhibition [1]: inactive

Cc1nc2ncnn2c(C)c1CCC(=O)N1CCN(C(=O)c2ccco2)CC1
inhibition [1]: inactive

O=C(c1ccccc1)c1ccc(OC(=O)N2CCCC2)cc1
inhibition [1]: inactive

COC(=O)c1ccccc1NC(=O)Cn1nc(C(F)(F)F)c2c1CCC2
inhibition [1]: inactive

CCN=C1SC(CC(=O)Nc2ccc(C)cc2)C(=O)N1CC (centres undefined)
inhibition [1]: inactive

Cc1ccccc1Nc1nnc(C)c(=O)[nH]1
inhibition [1]: 2% (inactive)

CCSc1nc2c(c(=O)[nH]1)C(c1cccnc1)C(C(=O)OC(C)C)=C(C)N2 (centres undefined)
inhibition [1]: 0% [measured here: pilot screen trials, stronger effect = higher value] | outcome [1]: inactive

COc1ccc(NC(=O)CCNC(=O)Cn2ccc3ccccc3c2=O)c(OC)c1
inhibition [1]: 1.5% [measured here: pilot screen trials, stronger effect = higher value] | outcome [1]: inactive

CCOC(=O)CSc1nnc(NC(=O)c2cccc(S(=O)(=O)N3CCCC3)c2)s1
inhibition [1]: inactive

C=CCNC(=O)c1ccc(C)c(Br)c1
inhibition [1]: inactive

CCN(CC)CCNC(=O)C1c2ccccc2C(=O)N(C)C1c1cn(C)c2ccccc12 (centres undefined)
inhibition [1]: inactive

COc1ccccc1CNCc1cccs1
inhibition [1]: inactive

COC(=O)c1cc(C(=O)CSc2nc(C)cc(C)n2)ccc1O
inhibition [1]: inactive

CCOC(=O)Cc1csc(NC(=O)CN(C)S(=O)(=O)c2ccc3c(c2)CCC(=O)N3)n1
inhibition [1]: 0% [measured here: pilot screen trials, stronger effect = higher value] | outcome [1]: inactive

COc1ccc(OC)c(CNC(=O)CCc2nc(-c3cccs3)no2)c1
inhibition [1]: inactive

Cc1nnc(SCCCn2c(N3CCCCC3)nc3c2c(=O)[nH]c(=O)n3C)s1
inhibition [1]: 1% [measured here: pilot screen trials, stronger effect = higher value] | outcome [1]: inactive

Cc1ccc(C(=O)OCC(=O)NCc2ccc3c(c2)OCO3)s1
inhibition [1]: 14% (inactive)

CCCn1c(=O)c2ccccc2n2c(SCC(=O)/C(C#N)=C(\C)N)nnc12
inhibition [1]: 34% (active)

CCCn1cc(SCC(N)=O)c2ccccc21
inhibition [1]: 0% [measured here: pilot screen trials, stronger effect = higher value] | outcome [1]: inactive

C=CCn1c(=O)c2ccccc2n2c(SCC(=O)N3CCCc4ccccc43)nnc12
inhibition [1]: inactive

COC(=O)c1ccccc1NC(=O)CN(Cc1ccccc1)S(C)(=O)=O
inhibition [1]: 5% (inactive)

CC(=O)c1ccc(N2C(=NC(=O)C(C)C)SC3CS(=O)(=O)CC32)cc1 (centres undefined)
inhibition [1]: 14% (inactive)

CCOCCN(C=O)c1cccc(OC)c1
inhibition [1]: inactive

COc1ccc(-c2ccnc(SCC(=O)N3CCOCC3)n2)cc1
inhibition [1]: inactive

COc1cc(NS(=O)(=O)c2ccc(NC(C)=O)cc2)cc(OC)c1
inhibition [1]: inactive

CCC(=O)Nc1sc(C(=O)N2CCCCC2)c(C)c1C#N
inhibition [1]: inactive

O=C(CNC(=O)c1ccco1)OCC(=O)c1ccccc1
inhibition [1]: 14% (inactive)

Cc1ccc2nc(NC(=O)C3CCN(S(=O)(=O)c4ccc5c(c4)oc(=O)n5C)CC3)sc2c1
inhibition [1]: inactive

CCS(=O)(=O)n1nc(-c2ccc(OC)cc2)nc1SC
inhibition [1]: inactive

Cn1c(SCC(=O)N2CCOCC2)nnc1-c1ccc(NC(=O)c2ccccc2F)cc1
inhibition [1]: 100% (active)

Cc1ccccc1C(=O)Nc1cccc(-c2nnc(SCC(=O)O)n2C)c1
inhibition [1]: 3% (inactive)

Cn1c(SCC(=O)Nc2cccc(O)c2)nnc1-c1ccc(S(=O)(=O)N2CCOCC2)cc1
inhibition [1]: inactive

O=C1OC(NC(=O)c2ccccc2)C(N2CCOCC2)=C1Cl (centres undefined)
inhibition [1]: 9% (inactive)

CCOc1ccc(-n2c(SC(C)C(=O)OC)nc3c(c2=O)SCC3)cc1 (centres undefined)
inhibition [1]: 1% (inactive)

O=C(NCc1ccccn1)c1cnc2sccn2c1=O
inhibition [1]: 27% (inactive)

CC(C)Cc1cc(C(=O)Nc2cc(Br)ccc2O)no1
inhibition [1]: inactive

CCCC(C)n1[nH]c(=O)c2c(C)cc(C)nc21 (centres undefined)
inhibition [1]: inactive

Cc1nnc(SCC(=O)N(C(C)C)C(C)C)nc1C
inhibition (stronger effect = higher value): 4% (inactive) | inhibition [2]: 0%

CC(C)(C)c1ccc(NC(=O)NCc2ccco2)cc1
inhibition [1]: inactive

CCCn1c(SCC(=O)c2ccc3c(c2)OCCO3)nnc1C(C)C
inhibition [1]: 4% (inactive)

CS(=O)(=O)N1CCN(C(=O)Cc2ccccc2)CC1
inhibition [1]: inactive

CC1(C)Cc2cccc(OCC(=O)Nc3nccs3)c2O1
inhibition [1]: inactive

CCOC(=O)C1CCCN(C(=O)c2sc3nc(C)nc(N4CCOCC4)c3c2C)C1 (centres undefined)
inhibition [1]: inactive

O=C(CN1CCN(c2ccccn2)CC1)NCc1cccs1
inhibition [1]: inactive

CC(C)COC(=O)C1C2C=CC3(CN(C(C)c4ccc(Br)cc4)C(=O)C13)O2 (centres undefined)
inhibition (stronger effect = higher value): 22% (inactive) | inhibition [2]: 0%
